Laboratory results published in PubChem BioAssay (NCI).
This is part of a sample that, as a whole, favours compounds with a hit. Of some 79,000 tested, about 15% had one in any assay. Active and inactive are the calls of the source. Rule as the data show it: active = growth inhibition above about 70%; inactive = the rest.

Legend:
[1] = NCI Yeast Anticancer Drug Screen. Data for the rad50 strain (AID 155);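 also: 0% = growth of vehicle-only cultures of the same strain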; details: S. cerevisiae rad50 strain growth inhibition, hits give high values
Outline: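 Compounds were tested on a yeast strain with an engineered DNA damage repair alteration; the reported value is growth inhibition normalised to vehicle treatment.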

[2] = NCI Yeast Anticancer Drug Screen. Data for the mec2-1 strain (AID 157); details: S. cerevisiae mec2-1 strain, hits give high values
Outline: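 Each compound was tested on mec2-1 yeast, a strain altered in DNA damage repair or cell cycle control. Growth inhibition is reported relative to vehicle.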

[3] = NCI Yeast Anticancer Drug Screen. Data for the sgs1 mgt1 strain (AID 161);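 also: 0% = growth of cultures given vehicle only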; details: S. cerevisiae sgs1 mgt1 strain, hits give high values
Outline: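 Read-out: growth inhibition vs vehicle controls. Cells: mutant yeast strain deficient in DNA damage repair.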

[4] = NCI Yeast Anticancer Drug Screen. Data for the cln2 rad14 strain (AID 165);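 also: 0% = growth equal to vehicle treated cultures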; details: S. cerevisiae cln2 rad14 strain, hits give high values
Outline: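 Test compounds were added to cln2 rad14 yeast cultures; inhibition of growth was then determined by comparison with vehicle treatment.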

[5] = NCI Yeast Anticancer Drug Screen. Data for the bub3 strain (AID 167); details: S. cerevisiae bub3 mutant strain, hits give high values
Outline: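 Growth of a checkpoint-deficient yeast mutant is measured after compound exposure. Values represent inhibition relative to vehicle.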

[6] = NCI Yeast Anticancer Drug Screen. Data for the mlh1 rad18 strain (AID 175); details: S. cerevisiae mlh1 rad18 strain growth inhibition, hits give high values
Outline: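 Inhibition values reflect reduced growth of mutant yeast versus vehicle-treated controls following compound exposure; the mutations affect DNA damage repair.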

[7] = at 5.0 µM (retest, dose inferred, filed as 0.5)
[8] = at 50.0 µM (retest, dose inferred, filed as 5.0)

Measured: growth inhibition

[Cl][Sn]([CH2]c1ccccc1)([CH2]c1ccccc1)[CH2]c1ccccc1
active: [1]; [7] 99% | [1]; [8] 98% | [1]; at 50.0 µM 99% | [2]; [7] 100% | [2]; [8] 99% | [2]; at 50.0 µM 99.2% | [3]; [7] 100% | [3]; [8] 99% | [3]; at 50.0 µM 99.3% | [4]; [7] 99% | [4]; [8] 98% | [4]; at 50.0 µM 98.7% | [5]; [7] 99% | [5]; [8] 99% | [5]; at 50.0 µM 98.5% | [6]; [7] 99% | [6]; [8] 99% | [6]; at 50.0 µM 99%

CNC1C(O)CC(OC2C/C=C(\C)C/C(C)=C/C=C/CCC(C)CNC(=O)/C=C/C=C/C2C)OC1C (configuration not stated)
active: [1]; [8] 99% | [2]; [8] 100% | [3]; [8] 100% | [3]; at 50.0 µM 98.3% | [4]; [8] 99% | [4]; at 50.0 µM 99.2% | [5]; [8] 100% | [5]; at 50.0 µM 99.5% | [6]; [8] 100% | [6]; at 50.0 µM 99.1%
inactive: [1]; [7] -6% | [1]; at 50.0 µM 14.4% | [2]; [7] 19% | [2]; at 50.0 µM 63.1% | [3]; [7] 31% | [4]; [7] -14% | [5]; [7] 20% | [6]; [7] 18%

NC(=O)c1ccc(C(=O)Nc2ccc([As](=O)(O)O)cc2)cc1
inactive: [1]; [7] 30% | [1]; [8] 21% | [1]; at 50.0 µM -3.85% | [2]; [7] 6% | [2]; [8] 3% | [2]; at 50.0 µM -26.7% | [3]; [7] 22% | [3]; [8] 3% | [3]; at 50.0 µM -43.2% | [4]; [7] 2% | [4]; [8] -14% | [4]; at 50.0 µM 49.4% | [5]; [7] -7% | [5]; [8] 1% | [5]; at 50.0 µM -13.1% | [6]; [7] 11% | [6]; [8] 9% | [6]; at 50.0 µM -15.9%

CCOC(=O)c1[nH]cnc1/N=N/N(C)N
inactive: [3]; [7] 53% | [4]; [7] 28% | [5]; [7] 47%
active: [1]; [7] 97% | [1]; [8] 98% | [1]; at 50.0 µM 86.8% | [2]; [7] 99% | [2]; [8] 99% | [2]; at 50.0 µM 92% | [3]; [8] 87% | [3]; at 50.0 µM 90.1% | [4]; [8] 81% | [4]; at 50.0 µM 89.2% | [5]; [8] 88% | [5]; at 50.0 µM 89.5% | [6]; [7] 97% | [6]; [8] 97% | [6]; at 50.0 µM 90%

O=C1C(=O)C(Br)(Br)C(Br)=C1Br
active: [1]; at 50.0 µM 88.5% | [2]; at 50.0 µM 88.2% | [3]; at 50.0 µM 95% | [4]; at 50.0 µM 90.5% | [5]; at 50.0 µM 93.5% | [6]; at 50.0 µM 96.8%
inactive: [1]; [7] -2% | [1]; [8] 4% | [2]; [7] 1% | [2]; [8] 21% | [3]; [7] -4% | [3]; [8] 5% | [4]; [7] -1% | [4]; [8] -2% | [5]; [7] -4% | [5]; [8] -1% | [6]; [7] -4% | [6]; [8] -4%

CC(CCC/C=C/CCCN(C)C(=N)N)CC(C)C1OC(=O)C(C)C(O)/C=C/C(C)C(O)C(C)C(O)C(C)C(O)CCCC(O)CC2(O)OC(CC(OC(=O)CC(=O)O)CC(O)CC(O)C(C)C(O)/C=C/C=C/C1C)CC(O)C2O (configuration not stated)
active: [1]; [8] 99% | [1]; at 50.0 µM 92.9% | [2]; [8] 99% | [2]; at 50.0 µM 94.1% | [3]; [8] 99% | [3]; at 50.0 µM 93.6% | [4]; [8] 99% | [4]; at 50.0 µM 92.2% | [5]; [8] 99% | [5]; at 50.0 µM 93.1% | [6]; [8] 99% | [6]; at 50.0 µM 92.8%
inactive: [1]; [7] -79% | [2]; [7] 7% | [3]; [7] 6% | [4]; [7] 21% | [5]; [7] 9% | [6]; [7] 13%

NC(=O)Nc1ccc([As](Sc2ccccc2C(=O)O)Sc2ccccc2C(=O)O)cc1
inactive: [1]; [7] -1% | [1]; [8] 14% | [1]; at 50.0 µM 15.9% | [2]; [7] -3% | [2]; [8] -1% | [2]; at 50.0 µM 4.75% | [3]; [7] -3% | [3]; [8] 10% | [3]; at 50.0 µM 17.3% | [4]; [7] -8% | [4]; [8] 24% | [4]; at 50.0 µM 28.9% | [5]; [7] -8% | [5]; [8] 26% | [5]; at 50.0 µM -7.1% | [6]; [7] -4% | [6]; [8] 8% | [6]; at 50.0 µM 20.1%

CN(C)[PH+](N(C)C)N(C)C.CN(C)[PH+](N(C)C)N(C)C.[C-]#[O+].[C-]#[O+].[C-]#[O+].[C-]#[O+].[C-]#[O+].[C-]#[O+].[Co].[Co].[Hg]
active: [1]; at 50.0 µM 98.2% | [2]; at 50.0 µM 99.7% | [3]; at 50.0 µM 99.6% | [4]; at 50.0 µM 99.2% | [5]; at 50.0 µM 99.5% | [6]; at 50.0 µM 98.8%
inactive: [1]; [7] 3% | [1]; [8] 16% | [2]; [7] 3% | [2]; [8] 16% | [3]; [7] 1% | [3]; [8] 9% | [4]; [7] -3% | [4]; [8] 2% | [5]; [7] 2% | [5]; [8] 13% | [6]; [7] 5% | [6]; [8] 20%

C[Se]C([Se]C)=C([Se]C)[Se]C
inactive: [1]; [7] 9% | [1]; at 50.0 µM 29.5% | [2]; [7] 3% | [3]; [7] -1% | [3]; at 50.0 µM 52% | [4]; [7] 2% | [4]; [8] 59% | [4]; at 50.0 µM 45.2% | [5]; [7] 5% | [5]; at 50.0 µM -0.4% | [6]; [7] 1%
active: [1]; [8] 95% | [2]; [8] 91% | [2]; at 50.0 µM 99% | [3]; [8] 99% | [5]; [8] 92% | [6]; [8] 94% | [6]; at 50.0 µM 85.3%
